# Experimental data published in PubChem BioAssay (NCATS).
# Unmarked numbers belong to inactive results. Inconclusive results are not listed. A call without a number means that no potency is given here. Active and inactive are the calls of the source. Unless noted, calls come from the whole dose curve; as a rule, active = well fitted inhibition curve with a large enough effect; inconclusive = small, poorly fitted or top-dose-only effect; inactive = flat fitted curve, though single readings scatter.
# Tests used:
# [1] = target: Luciferin 4-monooxygenase (Photinus pyralis) (UniProt P08659); test: Biochemical firefly luciferase enzyme assay for NPC (AID 624030);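 note: purified P. pyralis luciferase at 10 nM with luciferin and ATP substrate; nearly all actives have a fitted effect of over 70% in size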
# Chain of Luciferin 4-monooxygenase (Photinus pyralis) (P08659 whole entry, looked up): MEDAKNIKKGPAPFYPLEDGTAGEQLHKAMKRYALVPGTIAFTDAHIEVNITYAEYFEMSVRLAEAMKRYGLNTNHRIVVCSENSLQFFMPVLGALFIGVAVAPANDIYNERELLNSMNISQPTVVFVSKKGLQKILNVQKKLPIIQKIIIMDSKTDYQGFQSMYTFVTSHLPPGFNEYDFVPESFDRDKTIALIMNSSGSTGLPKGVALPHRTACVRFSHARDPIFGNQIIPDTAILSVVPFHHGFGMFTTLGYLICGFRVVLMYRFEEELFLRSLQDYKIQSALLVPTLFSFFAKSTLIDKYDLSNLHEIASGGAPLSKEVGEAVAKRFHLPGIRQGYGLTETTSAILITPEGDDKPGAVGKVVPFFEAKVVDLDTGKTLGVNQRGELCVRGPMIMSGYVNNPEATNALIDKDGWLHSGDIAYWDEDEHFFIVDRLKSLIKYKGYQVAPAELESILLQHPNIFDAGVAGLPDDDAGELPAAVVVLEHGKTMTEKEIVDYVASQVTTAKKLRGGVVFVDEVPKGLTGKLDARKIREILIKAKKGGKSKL
# In short: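 Purified P. pyralis luciferase at 10 nM in 50 mM Tris Acetate (final), luminescence read within 5 minutes of enzyme addition to compounds. Activity normalised to PTC124 versus DMSO; concentration-response curves classed by r2, magnitude and activity.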
# [2] = S16 Schwann cell PMP22 intronic element beta-lactamase assay (AID 624044; calls by dose curve; note: nearly all actives have a fitted effect of over 15% in size)
# In short: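 Beta-lactamase reporter under a PMP22 intronic regulatory element in stable S16 rat Schwann cells; 24 h compound exposure. 460 nm blue signal normalized between DMSO (0%) and potassium clavulanate, with 535 nm FRET tracking viability; curves classed by r2 and response.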
# [3] = test system: CP215; test: qHTS profiling for inhibitors of Plasmodium falciparum proliferation (AID 504749); note: nearly all actives have a fitted effect of over 60% in size; note: potency is the fitted concentration of half-maximal effect; details: P. falciparum in erythrocytes, SYBR Green DNA, 72 h; series mostly up to 28.7 µM
# In short: (§1)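 Each compound contacts P. falciparum-infected red blood cells for 72 h at 37 C; lysis buffer (Tris, EDTA, saponin, Triton X, SYBR Green I) is added and fluorescence measured next morning; values normalized to controls.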
# [4] = test system: CP262; test: as above; details: P. falciparum in erythrocytes, SYBR Green DNA, 72 h; series mostly up to 28.7 µM
# In short: as §1
# [5] = test system: CP315; test: as above; details: P. falciparum in erythrocytes, SYBR Green DNA, 72 h; series mostly up to 28.7 µM
# In short: as §1
# [6] = test system: CP325; test: as above; details: P. falciparum in erythrocytes, SYBR Green DNA, 72 h; series mostly up to 28.7 µM
# In short: as §1
# [7] = test system: FAB9; test: as above; details: P. falciparum in erythrocytes, SYBR Green DNA, 72 h; series mostly up to 28.7 µM
# In short: as §1
# [8] = test system: ICS; test: as above; details: P. falciparum in erythrocytes, SYBR Green DNA, 72 h; series mostly up to 28.7 µM
# In short: as §1
# [9] = test system: JCK; test: as above; details: P. falciparum in erythrocytes, SYBR Green DNA, 72 h; series mostly up to 28.7 µM
# In short: as §1
# [10] = test system: TAB165; test: as above; details: P. falciparum in erythrocytes, SYBR Green DNA, 72 h; series mostly up to 28.7 µM
# In short: as §1
# [11] = target: Lysosomal acid glucosylceramidase (Homo sapiens) (UniProt P04062); test: Glucocerebrosidase-p2 (AID 348; in the data active = potency below about 10 µM; note: potency is the fitted concentration of half-maximal effect); details: purified GBA, blue fluorogenic substrate, 40 min
# Chain of Lysosomal acid glucosylceramidase (Homo sapiens) (P04062 whole entry, looked up): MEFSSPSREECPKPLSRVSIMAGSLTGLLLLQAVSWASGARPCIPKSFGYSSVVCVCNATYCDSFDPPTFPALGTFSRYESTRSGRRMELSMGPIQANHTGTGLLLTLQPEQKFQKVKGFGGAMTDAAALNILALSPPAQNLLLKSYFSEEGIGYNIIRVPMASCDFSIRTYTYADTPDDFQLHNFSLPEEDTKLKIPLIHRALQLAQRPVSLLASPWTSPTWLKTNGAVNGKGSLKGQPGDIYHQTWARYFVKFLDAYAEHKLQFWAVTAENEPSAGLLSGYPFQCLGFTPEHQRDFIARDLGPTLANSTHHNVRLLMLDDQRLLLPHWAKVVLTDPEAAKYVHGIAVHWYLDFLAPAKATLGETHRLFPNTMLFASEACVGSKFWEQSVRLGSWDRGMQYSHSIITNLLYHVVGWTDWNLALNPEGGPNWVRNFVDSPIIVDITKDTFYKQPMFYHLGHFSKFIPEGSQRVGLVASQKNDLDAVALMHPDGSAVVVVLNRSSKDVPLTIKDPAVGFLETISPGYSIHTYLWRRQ
# In short: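 Normal human glucocerebrosidase (0.2 nM) with blue fluorogenic substrate (80 uM final) in citrate/phosphate pH 5.9 with 10mM sodium taurocholate, 0.01% tween-20; 40 min RT, NaOH/glycine stop; fluorescence Ex 365/Em 440; AC50 from a titration from 0.6 nM upwards.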
# [12] = AP1 Signaling Pathway (AID 357; active = well fitted curve in either direction with a large enough effect, not every such curve was filed as active;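 note: ME-180 reporter cells stimulated with EGF at its EC50 level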); details: ME-180 AP-1-bla reporter, EGF-induced, beta-lactamase ratio, 5 h; at 7.69 µM (top of the series)
# In short: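 Beta-lactamase reporter under AP-1 response element, ME-180 background. Stimulus: EC50 EGF. Compound exposure 5 h, 37 °C. Detection: CCF4, 2.5 h RT, 460/530 nm. Values: AC50 from titration.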
# [13] = NFAT Signaling Pathway (AID 444; active = well fitted curve in either direction with a large enough effect, not every such curve was filed as active;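 note: carbachol stimulus at about its EC50 of 1 µM final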); details: Jurkat NFAT-bla M1, carbachol, beta-lactamase ratio, 5 h; at 7.69 µM (top of the series)
# In short: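 Jurkat cells with NFAT-driven β-lactamase reporter and co-expressed M1 receptor, stimulated with carbachol (final 1 uM, ~EC50), compound titration, 5 h at 37 °C. CCF4 loaded 1 h at RT; 460/530 nm ratio gave %activity and AC50.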
# [14] = Stat Signaling Pathway (AID 446; active = well fitted curve in either direction with a large enough effect, not every such curve was filed as active;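 note: ME-180 cervical cancer cells given 40 pM IL-6 alongside compound; SIE-controlled beta-lactamase reporter measured as 460/530 nm FRET emission ratio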); details: ME-180 (cervical carcinoma) SIE beta-lactamase reporter, IL-6 stimulated, 5 h; at 7.69 µM (top of the series)
# In short: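 Normalization used AC90 stimulation (300 pM IL-6) and AC90 inhibition (125 nM pan-JAK inhibitor at 40 pM IL-6). The underlying signal is SIE-driven beta-lactamase in ME-180 cells after 5 h IL-6 exposure with compound.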
Structure (SMILES),Potency [1],Potency [2],Potency [3],Potency [4],Potency [5],Potency [6],Potency [7],Potency [8],Potency [9],Potency [10],Potency [11] [µM],"activity change, negative = inhibition [12] [%]","activity change, negative = inhibition [13] [%]","activity, negative = inhibition [14] [%]"
CCOC(=O)C(CCc1ccccc1)NC1CCc2ccccc2N(CC(=O)O)C1=O (centres undefined),inactive,inactive,inactive,inactive,inactive,inactive,inactive,6.31 µM (active),inactive,11.2 µM (active),,,,
NCCC[C@@H](N)C(=O)O,,,,,,,,,,,> 11.4,-2,-0.481,1.44
